Bioassay records as filed in PubChem BioAssay.
Compounds with a hit are over-represented: about 2.4% of the library has one in this group of screens.
D2 ag-1: agonists of human D2 dopamine receptor; P14416; HEK293 T-REx D2 cells, calcium flux agonist mode; activation, % at 2 µM; actives 0.53% (n = 340,000);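 active means activation over 3 SD above normal in the single-dose calcium agonist read, cut at about 30% in these data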
Target sequence (P14416 whole entry, looked up): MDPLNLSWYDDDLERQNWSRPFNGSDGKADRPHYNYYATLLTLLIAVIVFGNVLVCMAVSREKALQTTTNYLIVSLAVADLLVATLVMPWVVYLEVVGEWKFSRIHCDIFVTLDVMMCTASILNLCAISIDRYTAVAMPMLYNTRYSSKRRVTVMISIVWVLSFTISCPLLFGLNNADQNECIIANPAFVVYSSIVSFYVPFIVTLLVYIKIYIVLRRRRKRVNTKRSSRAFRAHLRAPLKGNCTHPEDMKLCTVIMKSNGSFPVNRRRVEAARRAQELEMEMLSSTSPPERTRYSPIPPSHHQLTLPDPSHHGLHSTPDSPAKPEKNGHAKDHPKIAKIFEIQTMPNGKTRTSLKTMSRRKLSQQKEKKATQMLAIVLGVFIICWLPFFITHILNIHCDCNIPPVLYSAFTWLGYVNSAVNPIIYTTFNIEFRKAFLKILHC
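Calcium-flux readout, 1 cycle/sec over 180 s following compound pin transfer, in inducible HEK293 Trex D2 cells (force-coupled); dopamine controls included. Positive calcium responses during this window marked compounds as potential agonists.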
D2 PAM-1: potentiates the human D2 dopamine receptor allosterically. DiscoveRx D2 beta-arrestin cells, luminescence, 90 min; 100% = 57 uM dopamine signal. AID 624464. actives 0.23% (n = 360,000). potentiation, % (test concentration not listed). P14416; in the data active means potentiation above about 50%; inconclusive means mostly about 30% to 49%
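PathHunter beta-arrestin assay in DiscoveRx D2 cells. Compounds were added with an EC20 of dopamine (50 nM final) for 90 min at 37 deg C. Luminescence was read 1 h after detection reagent, with 57 uM dopamine as the EC100 control.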
D2 ag-2: human D2 receptor agonism in beta-arrestin assay; DiscoveRx PathHunter D2 beta-arrestin, luminescence, 90 min; 100% = 57 uM dopamine signal; activation, % (test concentration not listed); actives 0.084% (n = 360,000); AID 624465; in the data active means activation above about 40%; inconclusive means between about 15% and that limit
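DiscoveRx PathHunter D2 beta-arrestin cells (2,100/well) attached overnight, then compound-stimulated 90 min at 37 C in HBSS/10 mM HEPES/0.1% Tween-20 buffer; beta-galactosidase complementation read by luminescence after 1 h at ambient temperature. Dopamine 57 uM final (EC100) as control.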
D2 PAM-2: positive allosteric modulators of human D2 dopamine receptor; P14416; HEK293 T-REx D2, calcium flux, EC20 dopamine potentiation; potentiation, % at 10 µM; actives 0.34% (n = 340,000); AID 485347;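 active means potentiation over 3 SD above the plate norm, cut at about 30% in these data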
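Potentiation of an EC20 dopamine calcium response measured kinetically over 180 s, after a preceding 180 s compound-only read flagging agonists. Cells: inducible Hek293 Trex D2 line, 4000/well, cultured overnight at 30 C before dye loading.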
D2 antag: D2 dopamine receptor (human) antagonism. inhibition, % at 10 µM. actives 2% (n = 340,000). P14416. HEK293 TREx D2 cells, calcium flux, dopamine EC80; in the data active means inhibition above about 30%; inactive means below that, where a call was filed
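Calcium flux kinetic readout in an inducible HEK293 TREx D2 line plated overnight at 30 C. After 180 s compound exposure, an EC80 dopamine challenge follows with another 180 s kinetic read to detect antagonism.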
Each line names hits and unclear results; the compound was inactive in the other large screens; ! = not active in a repeat.

Cc1cc(=O)[nH]c(-n2nc(C)cc2C)n1	D2 antag 43.8
O=C(NNC(=S)NC(=O)c1cccnc1)c1ccc(Cl)cc1	none (no result: D2 ag-1, D2 PAM-2, D2 antag)
O=C1OC(c2ccccc2)(c2ccc(O)cc2)c2ccccc21 (stereo not drawn)	none (no result: D2 ag-1, D2 PAM-2, D2 antag)
C=CCc1cc(Cl)ccc1OCCNCCN1CCOCC1	none
COc1ccc(C(CNC(=O)COc2ccc(F)cc2Br)N2CCCC2)cc1 (stereo not drawn)	D2 PAM-2 42
CN(C)c1nc2n(c(=O)n1)CCS2	none
COC(=O)c1cccc(NC(=O)CCc2cc(OC)c(OC)c(OC)c2)c1	none
CCC(Sc1nc2ccncc2[nH]1)C(=O)Nc1ccc(F)cc1 (stereo not drawn)	none (no result: D2 PAM-1, D2 ag-2, D2 antag)
CCn1c(SCc2ccc(OC)c(F)c2)nc2ccccc2c1=O	D2 PAM-2 33.4
COc1ccccc1NC(=O)N1CCC(CN2CCc3ccccc3C2)CC1	none (no result: D2 PAM-1, D2 ag-2, D2 antag)
Cc1oc2c(CN3CCC(C)CC3)c(O)ccc2c(=O)c1-c1ccccc1	D2 antag 44.5
CN(c1ccc(OCC(=O)N2CCOCC2)cc1)S(=O)(=O)c1ccc(Cl)cc1	D2 antag 35
C=CCOc1ccccc1CN1CCC(Cc2ccccc2)CC1	D2 antag 31
CCc1cc2c(N[C@@H](Cc3c[nH]c4ccccc34)C(=O)O)ncnc2s1	none
CCc1ccc(NC(=O)C2CCN(S(=O)(=O)c3ccc4c(c3)NC(=O)CO4)CC2)cc1	none
O=C(COC(=O)c1ccc(F)cc1F)NCCNC(=O)COC(=O)c1ccc(F)cc1F	none
CC12CCC(C(=O)N(CSC(=S)N/N=C\c3ccccc3Cl)C1=O)C2(C)C (stereo not drawn)	none
CCNC(=S)NC1CC2CCCC(C1)N2Cc1ccc(C)cc1 (stereo not drawn)	D2 antag 82
Cc1cc(C)c(Cn2c3ccccc3c3cnn(CC(=O)NCCCc4ccccc4)c(=O)c32)c(C)c1	none (no result: D2 PAM-1, D2 ag-2, D2 antag)
COc1ccc(F)cc1C(=O)C1CCCN(Cc2ccc(Sc3nncn3C)o2)C1 (stereo not drawn)	D2 antag 31
OC(COc1cccc2ccccc12)CN1CCN(c2ccccc2Cl)CC1 (stereo not drawn)	D2 antag 39.1
COc1ccccc1NC(=O)c1cccc(S(=O)(=O)N2CCN(Cc3ccccc3)CC2)c1	none
Cc1ccc(S(=O)(=O)NCCC(=O)NCc2cccnc2)cc1	none (no result: D2 ag-1, D2 PAM-2, D2 antag)
O=C(Nc1ccccc1N1CCCCC1)c1ccc(-c2cccc(Cl)c2)o1	none
COc1ccc(NC(=S)N2CCN(C(=O)c3ccco3)CC2)cc1	D2 antag 32
COc1ccc2c(c1)c(=O)c(C(=O)c1ccc(F)cc1)cn2CC(=O)Nc1ccc2c(c1)OCCO2	none (no result: D2 PAM-1, D2 ag-2, D2 antag)
CCCCOc1ccc(CN2CCCCC2)cc1	D2 antag 52
Cc1cc(OCC(=O)Nc2ccc(Br)cc2)cc2c1C(=O)CC(C)(C)O2	D2 antag 41.2
O=C(NCCSCc1ccco1)Nc1cc(Cl)cc(Cl)c1	D2 antag 30.3
Cc1ccc(C(=O)NC2CCCC2)cc1S(=O)(=O)N1CCCCC1	D2 antag 32
CCCc1nc(SC)ncc1C(=O)N1CCN(c2ccc(Cl)cc2)CC1	none (no result: D2 ag-1, D2 PAM-1, D2 ag-2, D2 antag)
CCCN1C(=O)C(Cc2nc3ccccc3c(=O)n2-c2ccc(OC)cc2)c2cc(C)ccc21 (stereo not drawn)	none (no result: D2 ag-1, D2 PAM-1, D2 ag-2, D2 antag)
COc1cccc(OC)c1-c1nn(-c2ncc(C(F)(F)F)cc2Cl)c(=O)o1	D2 antag 37.7
Cc1ccc2nc(NCCC(=O)O)nc(-c3ccccc3)c2c1	D2 PAM-2 31
Cc1cc(C)cc(-n2c(SCC(=O)NC3CCCCC3)nc3c([nH]c4ccccc43)c2=O)c1	none (no result: D2 PAM-1, D2 ag-2, D2 antag)
COc1ccccc1C(C)NCC(=O)NCc1ccc(C)cc1 (stereo not drawn)	D2 antag 37
Cc1nc2scc(C)n2c(=O)c1S(=O)(=O)NCC1CCN(Cc2ccc(F)cc2)CC1	D2 antag 34
COC(=O)[C@@H](Cc1c[nH]c2ccccc12)NC(=O)C1CCCN(S(=O)(=O)c2ccc(C)cc2)C1 (stereo partly drawn)	none
O=C(CSCc1ccccc1Cl)NN=C1CCCCCC1	D2 antag 38.4
COc1ccc(C(CNC(=O)C(CCSC)NC(=O)c2ccccc2Cl)N2CCCCC2)cc1 (stereo not drawn)	D2 antag 41
Cc1ccc(Cl)cc1N1CCN(S(=O)(=O)c2c(C(=O)N3CCOCC3)c(C)n(C)c2C)CC1	D2 antag 38
CCOC(=O)c1cc(-c2ccccc2)n(CCCC(=O)Nc2ccccc2C)c1C	none (no result: D2 PAM-1, D2 ag-2, D2 antag)
NS(=O)(=O)c1ccc(CCNC(=O)COC(=O)CCN2C(=O)C3CC=CCC3C2=O)cc1 (stereo not drawn)	none
CCCCCCCC(=O)N/N=C(\C)c1ccc(O)cc1O	D2 antag 72
Cc1cc(NC(=O)CSc2nc(C3CCCCC3)nc3ccccc23)no1	none
O=C(NC(=O)N1CCN(c2cccc(Cl)c2)CC1)c1ccccc1	none
CC(NC(=O)c1cccc(S(=O)(=O)N2CCN(Cc3ccccc3)CC2)c1)c1ccc(Cl)cc1 (stereo not drawn)	D2 antag 35.8
O=C(CSc1nc(-c2ccccc2F)nc2cc(=O)[nH]n12)Nc1cccc(C(F)(F)F)c1	none (no result: D2 PAM-1, D2 ag-2, D2 antag)
CSc1ccccc1C(=O)OCC(=O)N1CCCC1=O	D2 PAM-2 51.9
Fc1ccccc1N1CCN(CCCc2ccccc2)CC1	D2 antag 74
CCCN1C(=O)/C(=C/c2c(N3CCNC(=O)C3CC(=O)OC)nc3c(C)cccn3c2=O)SC1=S (stereo not drawn)	D2 ag-1 55, D2 antag 43 (no result: D2 PAM-1, D2 ag-2)
CCCN(CCC)CCNC(=O)Cn1cnc2sc(C)c(S(=O)(=O)N3CCN(c4ccccc4OC)CC3)c2c1=O	none (no result: D2 ag-1, D2 PAM-1, D2 ag-2, D2 antag)
Cc1ccccc1NC(=O)CCCn1nc(C)c2c(C)n(-c3ccccc3)nc2c1=O	none
COc1ccc(CCNC(=O)CSc2nc3[nH]c(=O)cc(O)c3s2)cc1	D2 antag 44
Cc1cccc(OCCCN2CCCCCC2)c1	D2 antag 40
OC(CNCc1ccccc1)Cn1ccc2ccccc21 (stereo not drawn)	none
Cc1cccc(C)c1OCC(=O)N/N=C/c1cc2c(cc1[N+](=O)[O-])OCO2	D2 antag 30.0
COc1ccc([C@H]2[C@H](C(=O)C(C)(C)C)N3N=Cc4ccccc4C3[C@]23N=C(c2ccccc2)OC3=O)cc1OC (stereo partly drawn)	D2 PAM-1 58
COC(=O)C1Sc2[nH]c(=O)sc2C(c2ccc(Cl)cc2)C1C(=O)OC (stereo not drawn)	D2 antag 38
CCOC(=O)C1CCN(Cc2ccc(C(=O)OC)cc2)CC1	none
CC12C(=O)N(c3ccccc3C(=O)O)C(=O)C1C1C=CC2C1 (stereo not drawn)	D2 antag 36.2
COc1ccc(OCc2cc(/C=N\NC(=O)c3ccccc3)ccc2OC)cc1	none
O=C(Cn1cc2c(n1)CCCC2)Nc1cc(C(F)(F)F)ccc1Cl	none (no result: D2 PAM-1, D2 ag-2, D2 antag)
COc1ccc(Cl)cc1NC(=O)Cn1c(=O)n(Cc2nc(C)no2)c(=O)c2ccccc21	none (no result: D2 PAM-1, D2 ag-2, D2 antag)
